Inconclusive results are not listed. Where a call stands in place of a potency, no number is given. The source made the active and inactive calls. Calls come from the whole dose curve; as a rule, active = well fitted inhibition curve with a large enough effect; inconclusive = small, poorly fitted or top-dose-only effect; inactive = flat fitted curve, though single readings scatter.
Target: Calcium and integrin-binding protein 1 (Homo sapiens) (UniProt Q99828)
Test: Primary qHTS for Identification of Calcium Integrin Binding Protein 1 (CIB1) Competitor (AID 1508620);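 note: GST tagged CIB1 binding a fluorescein labelled alphaIIb integrin peptide tracer; top concentration of the series differs between compounds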
Conditions: CIB1-GST / FITC-alphaIIb peptide fluorescence polarization; series mostly up to 114 µM
Method in brief: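 Fluorescence polarization competition: CIB1-GST (1 uM final) preincubated with compound 15 min at room temperature, then FITC-labeled alphaIIb peptide (100 nM final) added for another 15 min. Polarization read at Ex 480/Em 540.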

Chain of Calcium and integrin-binding protein 1 (Homo sapiens) (Q99828 whole entry, looked up): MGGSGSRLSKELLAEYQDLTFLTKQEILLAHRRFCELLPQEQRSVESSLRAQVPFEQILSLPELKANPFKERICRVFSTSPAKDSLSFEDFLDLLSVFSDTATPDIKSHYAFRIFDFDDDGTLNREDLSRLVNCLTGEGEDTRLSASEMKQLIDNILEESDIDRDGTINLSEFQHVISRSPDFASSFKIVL

SMILES	Potency
Cc1cccc(C)c1-n1c(SCC(=O)Nc2ccc(C(=O)O)cc2)nnc1-c1ccc([S+](=O)([O-])N2CCCC2)cc1	inactive
CCOC(=O)c1ccoc1-c1ccc2ncnc(NCCc3cnc[nH]3)c2c1	inactive
S=C(Nc1cc(Cl)ccn1)N1CCN(c2cccc(Cl)c2Cl)CC1	inactive
COc1cc(O)c(C(CC(=O)N2CCC(C)CC2)c2ccc(OC)c(OC)c2)c(OC)c1 (stereo not given)	inactive
Cc1cc(C)nc(NC(=S)N2CCN(c3ncnc4sccc34)CC2)c1	inactive
O=C(OCC#CCSc1nnc(-c2ccccc2)o1)c1ccc(F)cc1	inactive
CC1=C(C(=O)Nc2ccc(C)cc2)C(c2ccccc2Br)N=C(Nc2nc3ccccc3o2)N1 (stereo not given)	inactive
O=C(NNC(=O)c1cc2ccccc2[nH]1)OCc1ccccc1	inactive
Fc1ccc(CNc2nc(-c3ccccc3C(F)(F)F)nc3ccccc23)cc1	inactive
Cc1ccc(OCCn2c(CCNC(=O)C(C)(C)C)nc3ccccc32)cc1	inactive
Cc1cc2c(s1)c1cnn(Cc3c(F)cccc3F)c(=O)c1n2C	inactive
O=C(Cc1nnc(-c2ccncc2)s1)Nc1ccc(F)c(C(F)(F)F)c1	inactive
Cn1c2cc(B(O)O)sc2c2cnn(Cc3c(F)cccc3F)c(=O)c21	inactive
O=[S+]([O-])(Nc1ccccc1F)c1cccc(NC/C=C/c2ccccc2)c1	inactive
O=C1CCc2cc(S(=O)(=O)Nc3ccncc3)ccc2N1	inactive
N#Cc1ccc(C[C@@H](NS(=O)(=O)c2ccc(C(=O)O)cc2)C(=O)O)cc1	inactive
Cc1cccc(-n2cnc3cc(C(=O)N4CCC(c5ccccc5)CC4)ccc32)c1	inactive
Cc1ccnc(NC(=S)N2CCN(c3cccc(Cl)c3Cl)CC2)c1	inactive
Cc1cc(C)n2ncc(C(=O)Nc3ccccc3Sc3ccccc3)c2n1	inactive
Cc1ccc(OCCn2c(CCNC(=O)Cc3ccc(F)cc3F)nc3ccccc32)cc1	inactive

SMILES	Potency
NC(=O)C1CCN(c2cc(-c3ccc4c(c3)OCCCO4)ncn2)CC1	inactive
CC(C)(C)OC(=O)N1CCN(c2ccc(OCc3ccc(-c4ccc(C#N)cc4)o3)cc2)CC1	inactive
NC(=O)c1c(NC(=O)c2ccco2)sc2c1CCCC2	inactive
CN(C)c1cccc(-c2nccc(N3CCC(C(N)=O)CC3)n2)c1	inactive
CONC(=O)C[C@@H](C#N)NC(=O)[C@@H]1CCCN1C(=O)[C@@H](NC(=O)c1ccc(N)c(Cl)c1)C(C)(C)C	inactive
COc1cc2ncnc(N(C)Cc3csc(C)n3)c2cc1-c1ccc2c(c1)OCO2	inactive
CC(=O)Nc1ccc(C(=O)Nc2ccc(-c3nc4ccccc4[nH]3)cc2)cc1	inactive
O=[S+]([O-])(c1ccc2c(c1)OCCO2)N1CCN([S+](=O)([O-])c2ccc(F)cc2Cl)CC1	inactive
CCN1CCN(C(=S)c2ccc(O)cc2)CC1	inactive
Cc1ccc(OCCn2c(CCNC(=O)c3ccc(C(C)(C)C)cc3)nc3ccccc32)cc1	inactive
CC(=O)c1ccc(NC(=O)Nc2nnc(-c3ccncc3)s2)cc1	inactive
CC(C)c1ccccc1-c1nc(NCc2ccc(-c3cccnc3)cc2)c2occc2n1	inactive
O=c1c2ccccc2nc2sc(NCc3ccc(Oc4ccccc4)cc3)nn12	inactive
CC(C)c1nc2c(cnn2C)c(=O)n1N	inactive
NNC(=O)C(C(=O)OCc1ccccc1)c1ccccc1 (stereo not given)	inactive
Cc1cc2c(s1)c1cnn(Cc3cccc(Cl)c3F)c(=O)c1n2C	inactive
O=C(Nc1ccc(-c2nc3ccccc3[nH]2)cc1)c1ccc(Oc2ccccc2)cc1	inactive
FC(F)(F)c1ccccc1-c1nc(NCc2ccc(-c3cccnc3)cc2)c2sccc2n1	inactive
Cc1cnc(-c2ccccc2C(C)C)nc1NCC1CCN(C2COC2)CC1	inactive
Cc1ccc(OCCn2c(CCNC(=O)C3CCN(C(=O)OC(C)(C)C)CC3)nc3ccccc32)cc1	inactive
